RORgamma inh: qHTS for inhibitors of ROR gamma transcriptional activity | Nuclear receptor ROR-gamma (Mus musculus), P51450 | Drosophila S2 Gal4-RORgamma UAS-luciferase reporter, 20 h | Potency, µM (titrated, usually from 53.6 µM), inactives show at the top dose activity change, negative = inhibition, actives largely listed as inhibitors | actives 5.4% (n = 310,000); further: potency means the concentration at half of the fitted maximal effect; nearly all actives have a fitted effect of over 60% in size
Target sequence (P51450 whole entry, looked up, the tested form may be a part): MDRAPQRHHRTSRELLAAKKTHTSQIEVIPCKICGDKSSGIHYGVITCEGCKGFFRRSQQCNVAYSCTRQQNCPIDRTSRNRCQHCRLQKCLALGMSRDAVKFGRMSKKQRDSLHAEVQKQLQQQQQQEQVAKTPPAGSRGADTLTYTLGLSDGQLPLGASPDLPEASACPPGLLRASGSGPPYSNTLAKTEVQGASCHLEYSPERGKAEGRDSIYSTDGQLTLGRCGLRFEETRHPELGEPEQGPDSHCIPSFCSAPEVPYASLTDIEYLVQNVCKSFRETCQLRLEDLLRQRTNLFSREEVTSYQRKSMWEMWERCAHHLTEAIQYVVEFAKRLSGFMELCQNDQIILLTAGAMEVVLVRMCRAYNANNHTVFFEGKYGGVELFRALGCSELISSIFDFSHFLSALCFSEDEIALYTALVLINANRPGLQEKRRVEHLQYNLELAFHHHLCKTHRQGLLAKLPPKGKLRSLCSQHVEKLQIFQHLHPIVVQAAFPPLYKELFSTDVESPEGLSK
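Schneider cells (Drosophila), stable Gal4 DBD–ROR gamma + UAS-luc; 1 hr cmpd preincubation; Cu2+ induction 700 uM final; 20 hr ambient; luminescence.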
LDHA inh: qHTS assay for inhibitors of human lactate dehydrogenase; activity change, % (values are at about 110 or 230 µM); purified LDHA, NADH/diaphorase-resazurin fluorescence; hits give low values; actives 0.15% (n = 480,000); L-lactate dehydrogenase A chain (Homo sapiens), P00338; AID 1347041, 2019; in the data active means activity change below about -30%; inconclusive means mostly about -25% to -30%;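 further: plate controls were DMSO wells for no effect and wells without enzyme for full effect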
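LDH5 2 nM; NADH 0.06 mM, pyruvate 0.2 mM; 200 mM Tris pH 7.4, EDTA, Tween-20; 5 min RT. Detection: diaphorase 0.133 mg/mL + resazurin 37 µM, fluorescence ex540/em590 at 0 and 20 min; normalized to enzyme-free and DMSO wells.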
TDP1 cell CPT: qHTS for Inhibitors of human tyrosyl-DNA phosphodiesterase 1 (TDP1): qHTS in cells in presence of CPT | chicken DT40 Tdp1-/-;hTDP1 cells + 20 nM CPT, ATP luminescence, 48 h | Potency, µM (doses to about 46.2 µM), for inactives: top-dose activity change, negative = growth inhibition, hits mostly inhibitors | actives 12% (n = 420,000) | AID 686979, 2013; further: potency means the concentration at half of the fitted maximal effect; nearly all actives have a fitted effect of over 55% in size
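Chicken DT40 Tdp1-/- cells stably complemented with human TDP1 were seeded at 400 cells/well in medium containing 20 nM camptothecin, exposed to pin-transferred compounds, and grown at 37 °C for at least 48 hr. Viability was read as ATP luminescence.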
VP16 counter: VP16 counterscreen qHTS for inhibitors of ROR gamma transcriptional activity. actives 3.5% (n = 310,000). Drosophila S2 Gal4-VP16 UAS-luciferase, luminescence, 20 h. Potency, µM (titrated, usually from 53.6 µM), for inactives: at the highest dose activity, negative = inhibition, most hits filed as inhibitors;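 further: Gal4-VP16 expression switched on by copper sulfate through the metallothionein promoter; potency means the concentration at half of the fitted maximal effect; nearly all actives have a fitted effect of over 50% in size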
IL-1B inflam inh: qHTS for Inhibitors of Inflammasome Signaling: IL-1-beta AlphaLISA Primary Screen. THP-1 LPS/ATP IL-1B secretion, AlphaLISA, 16 h; hits give low values. activity change, % at 57.5 µM. actives 4.7% (n = 360,000). AID 743279, 2014; in the data active means activity change below about -50%; inconclusive means mostly about -30% to -49%
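THP-1 cells pretreated 1 hr with compounds (up to 57.5 uM final), then stimulated with LPS (250 ng/mL final) plus ATP (1.25 mM final); secreted IL-1B measured by AlphaLISA after 16 hr, decreased signal indicating inhibition.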
DT40 TDP1 no CPT: qHTS for Inhibitors of human tyrosyl-DNA phosphodiesterase 1 (TDP1): qHTS in cells in absence of CPT; DT40 Tdp1-/- hTDP1 cells, no CPT, ATP luminescence, 48 h; Potency, µM (doses to about 46.2 µM), without a hit: top-dose activity change, negative = growth inhibition, hits mostly inhibitors; actives 15% (n = 420,000); AID 686978, 2013; further: potency means the concentration at half of the fitted maximal effect; nearly all actives have a fitted effect of over 55% in size
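Stably hTDP1-transfected Tdp1-null chicken DT40 cells were treated with library compounds minus camptothecin and grown for at least 48 hr at 37 °C, after which cellular ATP was quantified by luminescence.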
The depositor's hits bear a star; u = inconclusive; x = not tested or not shown; [ ] = dose if it differs, or a comment. A selection: hits, their analogues and other compounds. The true share with any hit is near 18%. Unless noted, the call rests on the fitted dose curve; in most records, active means well fitted curve in the direction sought with a large enough effect; inconclusive means small, poorly fitted or top-dose-only effect, or another doubt; inactive means no such curve, though single readings can be large; an effect the other way counts as inactive or inconclusive. Unless noted, on the % scale 0 is the no-effect control and ±100 the full control effect.

SMILES	RORgamma inh	LDHA inh	TDP1 cell CPT	VP16 counter	IL-1B inflam inh	DT40 TDP1 no CPT
CCOc1ccc2nc(N3CCC(C(=O)NCCCN4CCOCC4)CC3)sc2c1	-6%	-8	-3%	-13%	-66*	u
CCOc1ccc(NC(=O)Cc2ccc(NC(=O)N3CCCCc4ccccc43)cc2)cc1	x	-11	5.2µM*	x	x	5.2µM*
COc1ccccc1NC(=O)CCNS(=O)(=O)c1ccc2c(c1)CCN2C(=O)C1CC1	x	-6	u	x	x	u
Oc1ccc(-c2nc3ccccc3s2)c(O)c1	-29%	2	4%	u	33	-3%
Cc1cc(C)n(-c2ccc(C(=O)OC(C)C)cc2)n1	0%	-4	u	4%	-2	-2%
O=C(NC(=S)NNC(=O)c1cccs1)c1ccco1	2.8µM*	-2	u	u	6	u
CCOc1ccc(CNc2ccc3c(c2)nc(C)n3C)cc1	19%	14	u	u	-2	u
Nc1ccc2nc(-c3ccccc3)[nH]c2c1	13µM*	0	u	u	-2	u
O=C(/C=C/c1ccc(-c2cccc(Cl)c2)o1)c1cc(Cl)ccc1Cl	x	-3	x	x	x	x
CC(Nc1ncnc2sccc12)c1ccccc1 (configuration not stated)	u	0	2.6µM*	1.4µM*	-8	0.92µM*
O=C(CNC(=O)c1ccc(Br)cc1)NCc1cccnc1	-4%	-8	17%	3%	20	-11%
CCOc1ccc(S(=O)(=O)NCc2ccco2)cc1C(C)C	x	-14	x	x	x	x
CCCCn1nc(C(=O)NCCN2CCOCC2)c2ccccc2c1=O	x	-2	x	x	x	x
COc1ccc(-c2noc(CN(C(=O)c3ccc4c(c3)OCO4)C(C)C)n2)cc1OC	x	-5	u	x	-19	u
CCOC(=O)[C@]12CCC=C1N(Cc1ccco1)C(=O)[C@H](CC(=O)NCc1cccs1)C2	x	0	-9%	x	7	-5%
Cc1cccc(-n2c(SCc3cc(=O)n4ccsc4n3)nc3ccccc3c2=O)c1	u	-5	u	4%	-3	15µM*
O=C(CNC(=O)c1ccccc1)Sc1ccccc1	x	-5	u	x	-29	18µM*
CC(CNC(=O)c1cc2cc(F)ccc2[nH]1)c1ccccc1 (configuration not stated)	x	0	x	x	x	x
O=C(Nc1ccc(Cl)c(C(F)(F)F)c1)c1ccccc1I	x	8	x	x	x	x
CCOC(=O)C1=C(C)N=c2s/c(=C/c3ccc(OCC(=O)O)cc3)c(=O)n2C1c1cc(OC)c(OC)c(OC)c1 (configuration not stated)	9%[1.91 µM]	-5	0%	6%	-9	-2%
Cc1ccc(C)c(NNC(N)=S)c1	u	19	5%	18µM*	-9	-7%
Cc1nc(NCCc2ccc3c(c2)OCO3)c2c3c(sc2n1)CCC3	x	1	x	x	x	x
Cc1c(/C=C(\C#N)C(=O)Nc2cccc(Cl)c2)c2ccccc2n1Cc1ccccc1	x	-3	u	x	x	5.8µM*
CCCCOc1ccc(C(=O)NCc2nnnn2-c2ccc(C)c(C)c2)cc1	x	1	16µM*	x	x	u
CCN(CC)c1ccc(C(=O)NNC(=O)CCl)cc1	38%	-12	16µM*	-7%[10 µM]	u	u
SMILES	RORgamma inh	LDHA inh	TDP1 cell CPT	VP16 counter	IL-1B inflam inh	DT40 TDP1 no CPT
O=c1cc(CSc2nnc(-c3cccs3)n2Cc2ccccc2)nc2sc3ccccc3n12	u	-1	5.8µM*	14µM*	-51*	3.7µM*
Cc1cc(C)c(NC(=O)COCc2cc(-c3cccs3)on2)c(C)c1	x	-4	18µM*	x	x	u
CC(=O)Nc1ccc([N+](=O)[O-])c(CS(=O)(=O)c2ccc(C)cc2)c1[N+](=O)[O-]	-14%	-3	u	-9%	45	23µM*
CN(Cc1ccccc1)C(=O)COC(=O)c1ccccc1-c1nc2ccccc2s1	x	-3	x	x	x	x
Cc1cc(F)ccc1NCC(=O)N1CCN(S(C)(=O)=O)CC1	x	1	x	x	x	x
COc1ccccc1/C=C/C(=O)c1ccc(NC(C)=O)cc1	u	-1	u	u	-107*	15µM*
Cc1ccc(-c2cc(=O)c3cc(F)ccc3[nH]2)cc1	16%	-3	23µM*	-3%	31	u
CN(c1cccc(NC(=O)c2ccc(Cl)c(S(=O)(=O)Nc3ccccc3)c2)c1)S(C)(=O)=O	-11%	-4	u	3%	-8	16µM*
O=S(Cc1ccc(F)cc1)Cc1ccc(Cl)cc1 (configuration not stated)	x	-5	x	x	x	x
O=C(NCc1ccccn1)C(=O)N/N=C/c1ccc2c(c1)OCO2	5%	1	-10%	15%	0	-2%
O=C(COC(=O)c1ccccc1)Nc1cccc(S(=O)(=O)N2CCCCC2)c1	x	-5	6%	x	1	6%
CCc1cccc(C)c1NC(=O)CN1CCCN(Cc2ccccc2Cl)S1(=O)=O	x	-14	u	x	x	23µM*
COCCn1cc(C(=O)NCCc2cccc(Cl)c2Cl)ccc1=O	x	9	x	x	x	x
Nc1ncnc2nn(C3OC(CO)C(O)C3O)nc12 (configuration not stated)	x	-6	4.1µM*	x	53	1.8µM*
CC(=O)N1c2ccc(S(=O)(=O)NCCc3cccc(C)c3)cc2CC1C (configuration not stated)	x	-7	15µM*	x	x	15µM*

Screening data from PubChem BioAssay.
